According to PubChem BioAssay (NCATS):
Values joined by “and” are separate entries in the source; they are usually repeats but may differ in a detail not shown here. Equal entries are not always repeated. Inconclusive results are not listed. Entries that show only a call come without a potency. A number with no mark means an inactive call. Active and inactive are the calls of the source. Calls follow the shape of the dose curve; as a rule, active = well fitted curve in the direction sought with a large enough effect; inconclusive = small, poorly fitted or top-dose-only effect, or another doubt; inactive = no such curve, though single readings can be large; an effect the other way counts as inactive or inconclusive.

Experiments:
[1] = Viability qHTS for spleen associated tyrosine kinase inhibitor (SYKi) naive MV4-11 cells (AID 1963823); also: nearly all actives have a fitted effect of over 40% in size
Outline: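 SYK inhibitor-naive MV4-11 cells, 500 per well, exposed to compounds for 72 hr at 37 C, 5% CO2. Viability read as CellTiter-Glo luminescence after 10 min at room temperature.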

[2] = Viability qHTS for spleen associated tyrosine kinase inhibitor (SYKi) drug resistant MV4-11 cells (AID 1963824); also: nearly all actives have a fitted effect of over 35% in size
Outline: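 SYK inhibitor-resistant MV4-11 AML cells, 500 per well, added to predispensed compounds and incubated 72 hr at 37 C, 5% CO2. Viability measured by CellTiter-Glo luminescence after 10 min at room temperature.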

[3] = Quantitative highthroughput screen to assess conditional lethalithy of NOMO1 cells grown in RPMI1640 with untreated serum (RPMI+s) (AID 1963876); also: nearly all actives have a fitted effect of over 35% in size
Outline: (§1)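 Each medium arm—HPLM with 10% dialyzed FBS, or RPMI1640 with 5 mM glucose and 10% untreated or dialyzed FBS—was screened against an 11-point, 3-fold compound titration for 48 h at 37 °C, with CellTiter-Glo luminescence as endpoint.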

[4] = Quantitative highthroughput screen to assess conditional lethalithy of NOMO1 cells grown in RPMI1640 with dialyzed fetal bovine serum (RPMI+ds) (AID 1963877); also: nearly all actives have a fitted effect of over 30% in size; as to Viability: series mostly up to about 46 µM
Outline: as §1

[5] = Quantitative highthroughput screen to assess conditional lethalithy of NOMO1 cells grown in Human Plasma-Like Medium with dialyzed fetal bovine serum (HPLM+ds) (AID 1963878); also: nearly all actives have a fitted effect of over 35% in size
Outline: as §1

[6] = Quantitative highthroughput screen to assess conditional lethalithy of P12 Ichikawa cells grown in Human Plasma-Like Medium with dialyzed fetal bovine serum (HPLM+ds) (AID 1963879); conditions: Potency: viability; also: nearly all actives have a fitted effect of over 35% in size; as to Viability: series mostly up to about 46 µM
Outline: as §1

[7] = Quantitative highthroughput screen to assess conditional lethalithy of P12 Ichikawa cells grown in RPMI1640 with dialyzed fetal bovine serum (RPMI+ds) (AID 1963880); conditions: Potency: P12-Ichikawa viability; also: nearly all actives have a fitted effect of over 35% in size
Outline: as §1

[8] = Quantitative highthroughput screen to assess conditional lethalithy of P12 Ichikawa cells grown in RPMI1640 with untreated serum (RPMI+s) (AID 1963881); conditions: Potency: viability; also: nearly all actives have a fitted effect of over 35% in size; as to Viability: series mostly up to about 46 µM
Outline: as §1

[9] = Quantitative highthroughput screen to assess conditional lethalithy of SEM cells grown in Human Plasma-Like Medium with dialyzed fetal bovine serum (HPLM+ds) (AID 1963882); also: nearly all actives have a fitted effect of over 35% in size; as to Viability: series mostly up to about 46 µM
Outline: as §1

[10] = Quantitative highthroughput screen to assess conditional lethalithy of SEM cells grown in RPMI1640 with unreated serum (RPMI+s) (AID 1963883); also: nearly all actives have a fitted effect of over 35% in size
Outline: as §1

[11] = Quantitative highthroughput screen to assess conditional lethalithy of SEM cells grown in RPMI1640 with dialyzed fetal bovine serum (RPMI+ds) (AID 1963884); also: nearly all actives have a fitted effect of over 35% in size; as to Viability: series mostly up to about 46 µM
Outline: as §1

[12] = Cellular viability qHTS for adrenocortical cancer (ACC) cell line SW-13 (AID 1963989); conditions: SW-13 ACC cells viability, CellTiter-Glo, 48 h; activity (max response): stronger effect = lower value; also: nearly all actives have a fitted effect of over 65% in size;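 as to activity (max response): cells grown in serum-free medium with ITS supplement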
Outline: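 Luminescent ATP read-out (CellTiter-Glo, 20 min at room temperature) measured metabolically competent SW-13 cells after 48 h compound treatment. Final concentrations spanned up to 46 uM; bortezomib served as positive control.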

[13] = Cellular viability qHTS for adrenocortical cancer (ACC) cell line NCI-H295R (AID 1963990); also: nearly all actives have a fitted effect of over 60% in size
Outline: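 IC50 and maximal efficacy derive from four-parameter logistic modelling of titration curves, with reads scaled between DMSO-only wells (0%) and doxorubicin hydrochloride (100% inhibition). Compounds spanned up to 46 uM over 48 h.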
Potency is read from the fitted curve at half-maximal effect.

Row | SMILES | Potency [1] | Potency [2] | Potency [3] | Potency [4] | Potency [5] | Potency [6] | Potency [7] | Potency [8] | Potency [9] | Potency [10] | Potency [11] | Potency [12] | Potency [13] | activity (max response) [12]
1 | Cc1ncc(-c2ccnc(Nc3ccc(S(C)(=O)=O)cc3)n2)n1C(C)C | 1.3 µM (active) and 1.66 µM (active) | 920 nM (active) and 934 nM (active) | 7.43 µM (active) | 5.9 µM (active) | 7.43 µM (active) | 20.9 µM (active) | 13.2 µM (active) | 13.2 µM (active) | 3.72 µM (active) | 3.32 µM (active) | 5.26 µM (active) | 8.91 µM (active) | 7.08 µM (active) | 
2 | C[C@@H]1C(=O)O[C@H]2CC34[C@H]5C[C@@H](C(C)(C)C)C36[C@H](OC(=O)[C@@H]6O)O[C@@]4(C(=O)O5)[C@]21O (some centres undefined) | inactive | inactive | inactive | inactive | inactive | inactive | inactive | inactive | inactive | inactive | inactive |  | inactive | -23.3%
3 | CC(C)(CO)[C@@H](O)C(=O)NCCC(=O)O | inactive | inactive | inactive | inactive | inactive | inactive | inactive | inactive | inactive | inactive | inactive |  | inactive | -17.7%
4 | CCCCCN(CCC12CC3CC(CC(C3)C1)C2)C(=O)NCCCc1ccncc1 | 8.33 µM (active) | 7.42 µM (active) | inactive | inactive | inactive | inactive | inactive | inactive | inactive | inactive | inactive |  | inactive | -15.8%
5 | Oc1ccc(C2=Cc3ccc(O)cc3OC2)cc1 | 0.417 µM (active) | 0.366 µM (active) | 9.35 µM (active) | 11.8 µM (active) | 9.35 µM (active) | 2.96 µM (active) | 2.64 µM (active) | 2.96 µM (active) | 2.96 µM (active) | 3.32 µM (active) | 3.72 µM (active) | 7.08 µM (active) | 11.2 µM (active) | 
6 | CCN(CC)Cc1ccc2cc(COC(=O)Nc3ccc(C(=O)NO)cc3)ccc2c1 | 291 nM (active) and 468 nM (active) | 206 nM (active) and 372 nM (active) | 3.72 µM (active) | 3.72 µM (active) | 2.96 µM (active) | 2.35 µM (active) | 2.35 µM (active) | 2.35 µM (active) | 1.66 µM (active) | 2.09 µM (active) | 1.87 µM (active) | 2.82 µM (active) | 1.78 µM (active) | 
7 | Nc1ncnc2ccccc12 | inactive | inactive | inactive | inactive | inactive | inactive | inactive | inactive | inactive | inactive | inactive |  | inactive | 12%
8 | CC(C)C1CCC(C(=O)N[C@H](Cc2ccccc2)C(=O)O)CC1 (some centres undefined) | inactive | inactive | inactive | inactive | inactive | inactive | inactive | inactive | inactive | inactive | inactive |  | inactive | 3.47% and 2.35%
9 | OC[C@@H](O)[C@@H](O)[C@H](O)[C@@H](O)CO | inactive | inactive | inactive | inactive | inactive | inactive | inactive | inactive | inactive | inactive | inactive |  | inactive | 3.97%
10 | O=c1cc(-c2cccc3c2Sc2ccccc2S3)oc(N2CCOCC2)c1 | 6.51 µM (active) and 16.6 µM (active) | 5.8 µM (active) and 9.34 µM (active) | inactive | inactive | inactive | inactive | inactive | inactive | inactive | inactive | inactive | 28.2 µM (active) | 25.1 µM (active) | 
11 | C#Cc1cccc(Nc2ncnc3cc(OC)c(OCCCCCCC(=O)NO)cc23)c1 | 291 nM (active) and 372 nM (active) | 231 nM (active) and 296 nM (active) | 1.05 µM (active) | 0.662 µM (active) | 0.372 µM (active) | 0.235 µM (active) | 0.166 µM (active) | 0.235 µM (active) | 0.296 µM (active) | 0.209 µM (active) | 0.209 µM (active) | 1.78 µM (active) | 2 µM (active) | 
12 | COc1ccc2c(c1)c(CC(=O)O)c(C)n2C(=O)c1ccc(Cl)cc1 | inactive | inactive | inactive | inactive | inactive | inactive | inactive | inactive | inactive | inactive | inactive |  | inactive | -9.65% and -2.21%
13 | CN1c2cc(O)c(N=NC(N)=O)cc2CC1S(=O)(=O)O (centres undefined) | inactive | inactive | inactive | inactive | inactive | inactive | inactive | inactive | inactive | inactive | inactive |  | inactive | 12.8%
